Data reported in ChEMBL document CHEMBL3988442, “University of Dundee, Small-Polar-MMV Screening Library” (2021).
For some assays here: Potency and affinity values are given separately.

Key:
Parameters in all cases: scale not given: direction of the effect not stated beside the values
[1] = biological target: Protein translocase subunit SecA (Escherichia coli (strain K12)) (UniProt P10408); experiment: Assay to Identify E. coli SecA ATPase Inhibitors; format: functional; conditions: 30 µM
[2] = biological target: T1, Ubiquitin-activating enzyme e1, putative (Leishmania donovani (strain BPK282A1)) (UniProt E9BSI1); experiment: Leishmania donovani Ubiquitin Activating Enzyme (LdE1); format: functional; conditions: 30 µM
T1 sequence (whole entry): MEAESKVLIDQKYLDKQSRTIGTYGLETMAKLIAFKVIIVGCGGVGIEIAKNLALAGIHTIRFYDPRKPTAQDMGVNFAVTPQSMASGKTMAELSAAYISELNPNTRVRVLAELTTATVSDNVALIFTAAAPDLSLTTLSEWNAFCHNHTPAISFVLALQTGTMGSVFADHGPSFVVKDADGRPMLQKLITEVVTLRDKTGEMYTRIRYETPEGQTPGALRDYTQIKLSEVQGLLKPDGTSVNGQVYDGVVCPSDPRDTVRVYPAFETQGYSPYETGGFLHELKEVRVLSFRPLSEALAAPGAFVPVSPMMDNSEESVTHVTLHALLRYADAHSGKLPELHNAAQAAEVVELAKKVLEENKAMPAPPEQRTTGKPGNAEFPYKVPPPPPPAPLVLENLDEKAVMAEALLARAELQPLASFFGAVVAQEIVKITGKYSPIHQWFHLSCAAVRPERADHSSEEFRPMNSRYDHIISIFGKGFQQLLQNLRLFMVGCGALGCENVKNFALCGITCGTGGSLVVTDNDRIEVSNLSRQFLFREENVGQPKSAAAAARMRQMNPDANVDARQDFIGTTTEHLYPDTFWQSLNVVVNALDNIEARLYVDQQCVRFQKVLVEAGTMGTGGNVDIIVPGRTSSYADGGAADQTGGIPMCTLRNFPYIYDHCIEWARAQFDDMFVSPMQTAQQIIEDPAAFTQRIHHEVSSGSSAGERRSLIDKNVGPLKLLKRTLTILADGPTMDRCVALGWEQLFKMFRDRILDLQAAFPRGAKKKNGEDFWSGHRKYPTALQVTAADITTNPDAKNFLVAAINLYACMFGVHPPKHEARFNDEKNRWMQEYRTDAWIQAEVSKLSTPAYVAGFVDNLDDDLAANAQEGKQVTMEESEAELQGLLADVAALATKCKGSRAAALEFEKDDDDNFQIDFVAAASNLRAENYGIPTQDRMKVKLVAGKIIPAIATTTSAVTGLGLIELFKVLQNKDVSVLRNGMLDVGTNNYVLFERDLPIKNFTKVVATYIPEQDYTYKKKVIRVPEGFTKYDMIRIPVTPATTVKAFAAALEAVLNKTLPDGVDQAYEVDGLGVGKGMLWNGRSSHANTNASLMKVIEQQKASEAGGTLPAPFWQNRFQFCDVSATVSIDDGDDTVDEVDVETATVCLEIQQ

[3] = biological target: AMP-activated protein kinase, AMPK (Homo sapiens) (UniProt P54646+O43741+P54619+Q9UGJ0+Q9Y478+Q13131+Q9UGI9); experiment: AMP-dependent Kinase enzyme assay. An in vitro enzyme assay that detects ADP turnover that is directly proportional to AMPK activity. This uses naive AMPK that is activated during the assay with MK-8722; format: functional; conditions: 30 µM
[4] = biological target: Sialic acid-binding Ig-like lectin 9 (Homo sapiens) (UniProt Q9Y336); experiment: Hs-Siglec9 ALPHAscreen SOP 20170721; conditions: 10 µM
Sialic acid-binding Ig-like lectin 9 (Homo sapiens), sequence (Q9Y336 whole entry): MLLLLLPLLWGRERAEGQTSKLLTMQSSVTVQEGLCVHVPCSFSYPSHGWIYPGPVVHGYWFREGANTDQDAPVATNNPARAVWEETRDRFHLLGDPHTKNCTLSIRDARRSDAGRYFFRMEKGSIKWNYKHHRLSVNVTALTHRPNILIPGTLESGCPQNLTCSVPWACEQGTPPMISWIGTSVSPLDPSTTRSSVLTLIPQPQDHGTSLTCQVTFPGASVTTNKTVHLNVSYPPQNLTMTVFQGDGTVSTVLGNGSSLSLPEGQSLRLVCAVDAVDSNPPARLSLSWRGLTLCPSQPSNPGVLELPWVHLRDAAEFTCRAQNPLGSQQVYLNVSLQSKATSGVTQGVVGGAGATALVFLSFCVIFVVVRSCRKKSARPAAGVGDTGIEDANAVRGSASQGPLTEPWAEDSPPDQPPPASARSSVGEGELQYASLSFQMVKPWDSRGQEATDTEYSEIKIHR

[5] = system: Trypanosoma cruzi; experiment: Trypanosoma cruzi phosphomannomutase and mannose-1-phosphate guanylyltransferase assay; format: functional; conditions: 10 µM
[6] = biological target: T2, Arginase-2, mitochondrial (Homo sapiens) (UniProt P78540); experiment: in vitro enzyme assay to detect the production of urea directly proportional to the activity of Arginase II; format: functional; conditions: 33.3 µM; further: in the data most compounds retested in dose-response had high values
T2 sequence (whole entry): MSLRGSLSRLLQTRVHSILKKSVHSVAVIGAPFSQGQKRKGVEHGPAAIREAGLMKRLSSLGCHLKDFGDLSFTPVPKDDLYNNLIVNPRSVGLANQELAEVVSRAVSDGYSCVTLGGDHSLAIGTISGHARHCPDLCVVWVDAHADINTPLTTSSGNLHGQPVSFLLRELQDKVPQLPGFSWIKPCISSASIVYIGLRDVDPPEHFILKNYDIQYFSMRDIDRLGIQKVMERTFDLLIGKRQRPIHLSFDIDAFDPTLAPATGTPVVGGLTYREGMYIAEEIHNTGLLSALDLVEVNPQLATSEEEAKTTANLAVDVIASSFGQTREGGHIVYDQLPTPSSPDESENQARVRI

[7] = biological target: T3, Proteasome subunit beta (Trypanosoma cruzi) (UniProt O96673); experiment: Trypanosoma cruzi proteasome chymotrypsin-like activity (TcProtChymo) assay.; further: in the data most compounds retested in dose-response had high values; format: functional; conditions: 9.37 µM
T3 sequence (whole entry): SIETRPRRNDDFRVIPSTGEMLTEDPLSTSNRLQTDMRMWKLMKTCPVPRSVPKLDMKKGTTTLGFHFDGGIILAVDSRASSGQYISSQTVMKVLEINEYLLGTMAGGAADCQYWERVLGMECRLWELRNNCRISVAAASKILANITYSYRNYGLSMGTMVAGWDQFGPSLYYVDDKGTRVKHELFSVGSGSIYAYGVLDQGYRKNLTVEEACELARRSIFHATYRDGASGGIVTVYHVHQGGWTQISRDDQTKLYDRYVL

[8] = species: Homo sapiens; experiment: To identify inhibition of the IFN signalling (Jak-Stat) pathway via expression of an eGFP reporter gene under the control of an IFN-stimulated response element (ISRE) containing MxA promoter.; format: functional; conditions: 30 µM
[9] = biological target: T4, Tyrosyl-tRNA synthetase, putative (Trypanosoma cruzi (strain CL Brener)) (UniProt Q4DSP6); experiment: Trypanosoma cruzi tyrosyl tRNA synthetase (TcYRS) _High Tyrosine SOP; format: functional; conditions: 30 µM; further: in the data most compounds retested in dose-response had high values
T4 sequence (whole entry): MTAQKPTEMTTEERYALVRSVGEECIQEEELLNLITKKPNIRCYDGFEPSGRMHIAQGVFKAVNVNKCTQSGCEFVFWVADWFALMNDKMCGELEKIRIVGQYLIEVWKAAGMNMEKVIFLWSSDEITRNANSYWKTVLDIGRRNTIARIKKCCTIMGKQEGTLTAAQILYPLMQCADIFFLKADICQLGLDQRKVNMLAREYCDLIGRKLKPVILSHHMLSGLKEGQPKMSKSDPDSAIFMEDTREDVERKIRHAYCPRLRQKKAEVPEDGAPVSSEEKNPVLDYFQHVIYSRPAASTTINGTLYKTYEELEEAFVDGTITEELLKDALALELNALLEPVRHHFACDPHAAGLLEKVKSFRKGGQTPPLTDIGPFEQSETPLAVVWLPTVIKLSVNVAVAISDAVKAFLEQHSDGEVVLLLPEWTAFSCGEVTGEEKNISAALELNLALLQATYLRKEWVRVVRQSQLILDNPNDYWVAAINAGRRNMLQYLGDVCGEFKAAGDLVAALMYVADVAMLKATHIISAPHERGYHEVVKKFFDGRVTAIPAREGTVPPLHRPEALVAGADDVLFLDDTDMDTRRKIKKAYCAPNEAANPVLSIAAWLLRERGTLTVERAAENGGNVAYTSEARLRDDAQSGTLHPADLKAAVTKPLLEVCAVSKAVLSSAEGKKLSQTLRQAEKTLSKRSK

[10] = biological target: T4, Tyrosyl-tRNA synthetase, putative (Trypanosoma cruzi (strain CL Brener)); experiment: Trypanosoma cruzi tyrosyl tRNA synthetase (TcYRS) SOP; format: functional; conditions: 30 µM
[11] = biological target: Chromo domain-containing protein 1 (Saccharomyces cerevisiae (strain ATCC 204508 / S288c) (Baker's yeast)) (UniProt P32657); experiment: ScCHD-1 Enzyme Inhibition Assay; format: functional; conditions: 30 µM; further: in the data most compounds retested in dose-response had high values
Chromo domain-containing protein 1 (Saccharomyces cerevisiae (strain ATCC 204508 / S288c) (Baker's yeast)), sequence (P32657 whole entry, the tested form may be a part): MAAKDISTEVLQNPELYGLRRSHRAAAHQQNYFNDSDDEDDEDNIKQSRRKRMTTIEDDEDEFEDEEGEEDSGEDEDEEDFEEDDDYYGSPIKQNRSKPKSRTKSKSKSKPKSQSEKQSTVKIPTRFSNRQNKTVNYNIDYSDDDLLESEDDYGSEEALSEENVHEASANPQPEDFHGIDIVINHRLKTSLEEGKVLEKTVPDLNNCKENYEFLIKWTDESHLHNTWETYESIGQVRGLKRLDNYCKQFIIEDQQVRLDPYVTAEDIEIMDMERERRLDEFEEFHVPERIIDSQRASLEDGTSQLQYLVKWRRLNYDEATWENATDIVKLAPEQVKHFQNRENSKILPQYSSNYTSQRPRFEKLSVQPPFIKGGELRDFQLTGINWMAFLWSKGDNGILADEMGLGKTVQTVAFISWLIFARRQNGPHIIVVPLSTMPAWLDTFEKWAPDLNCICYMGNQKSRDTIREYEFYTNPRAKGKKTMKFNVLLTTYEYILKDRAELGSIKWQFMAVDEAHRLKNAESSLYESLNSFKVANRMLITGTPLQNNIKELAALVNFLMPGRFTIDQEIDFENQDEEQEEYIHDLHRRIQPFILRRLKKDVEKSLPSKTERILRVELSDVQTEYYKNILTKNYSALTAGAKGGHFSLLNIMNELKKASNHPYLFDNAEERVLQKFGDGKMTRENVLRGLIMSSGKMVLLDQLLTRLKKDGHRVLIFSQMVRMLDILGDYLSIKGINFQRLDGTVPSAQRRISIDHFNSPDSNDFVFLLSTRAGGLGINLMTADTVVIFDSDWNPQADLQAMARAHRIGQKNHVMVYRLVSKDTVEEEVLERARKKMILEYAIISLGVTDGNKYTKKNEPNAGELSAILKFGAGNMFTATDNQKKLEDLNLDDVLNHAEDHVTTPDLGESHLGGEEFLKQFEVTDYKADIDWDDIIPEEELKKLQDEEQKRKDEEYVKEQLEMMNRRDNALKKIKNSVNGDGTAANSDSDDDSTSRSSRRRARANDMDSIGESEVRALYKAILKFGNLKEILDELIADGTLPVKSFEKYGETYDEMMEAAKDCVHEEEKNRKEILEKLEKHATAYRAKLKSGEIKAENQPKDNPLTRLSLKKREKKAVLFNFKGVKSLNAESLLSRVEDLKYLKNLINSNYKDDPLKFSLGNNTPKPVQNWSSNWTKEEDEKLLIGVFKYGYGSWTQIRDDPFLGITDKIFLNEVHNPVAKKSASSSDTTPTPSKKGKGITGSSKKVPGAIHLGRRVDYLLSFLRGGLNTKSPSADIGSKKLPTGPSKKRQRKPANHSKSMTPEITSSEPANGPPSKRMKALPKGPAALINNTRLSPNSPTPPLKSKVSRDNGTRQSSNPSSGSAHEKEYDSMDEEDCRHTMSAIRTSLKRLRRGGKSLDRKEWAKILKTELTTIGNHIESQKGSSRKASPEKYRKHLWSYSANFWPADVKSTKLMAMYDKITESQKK

Protein translocase subunit SecA (Escherichia coli (strain K12)), sequence (P10408 whole entry): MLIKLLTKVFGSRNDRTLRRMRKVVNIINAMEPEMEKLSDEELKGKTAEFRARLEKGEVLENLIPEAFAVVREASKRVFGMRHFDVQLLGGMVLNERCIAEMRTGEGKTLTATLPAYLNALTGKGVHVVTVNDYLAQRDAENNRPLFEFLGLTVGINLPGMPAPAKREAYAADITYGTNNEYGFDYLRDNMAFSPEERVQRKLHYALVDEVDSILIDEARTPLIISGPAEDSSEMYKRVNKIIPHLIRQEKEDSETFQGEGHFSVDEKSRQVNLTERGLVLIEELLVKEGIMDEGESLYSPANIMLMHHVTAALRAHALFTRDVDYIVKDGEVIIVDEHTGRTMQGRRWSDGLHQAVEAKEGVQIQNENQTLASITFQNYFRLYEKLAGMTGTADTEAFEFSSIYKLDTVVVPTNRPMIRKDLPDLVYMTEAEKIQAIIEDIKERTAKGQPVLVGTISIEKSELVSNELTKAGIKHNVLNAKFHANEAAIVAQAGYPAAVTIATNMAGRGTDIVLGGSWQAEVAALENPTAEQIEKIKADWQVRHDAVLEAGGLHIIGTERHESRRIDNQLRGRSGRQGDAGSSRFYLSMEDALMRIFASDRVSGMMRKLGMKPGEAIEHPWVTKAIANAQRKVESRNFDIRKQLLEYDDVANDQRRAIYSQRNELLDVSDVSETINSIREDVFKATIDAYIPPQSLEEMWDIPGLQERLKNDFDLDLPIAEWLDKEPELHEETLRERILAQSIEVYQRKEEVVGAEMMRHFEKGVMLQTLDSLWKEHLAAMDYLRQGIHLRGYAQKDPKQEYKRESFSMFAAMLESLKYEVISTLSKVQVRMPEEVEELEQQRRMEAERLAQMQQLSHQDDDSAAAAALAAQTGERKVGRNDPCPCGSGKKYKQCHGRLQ

Compound	Percent Effect [1] [%]	Percent Effect [2] [%]	Percent Effect [3] [%]	Percent Effect [4] [%]	Percent Effect [5] [%]	Percent Effect [6] [%]	Percent Effect [7] [%]	Percent Effect [8] [%]	Percent Effect [9] [%]	Percent Effect [10] [%]	Percent Effect [11] [%]
CCCC(=O)N1CC[C@@H]2[C@H](CC1)N(Cc1cccnc1)CCS2(=O)=O	-8.11	5.41	3.63	-1.04	-0.586	2.5	6.85	0.118	8.91	8.54	-3.88
Cc1ccc(C(=O)Nc2cn[nH]c2)cn1	0.472	13.2	9.28	0.161	-1.13	-3.45	8.69	6.9	1.47	19.5	-10.8
Cc1ccc(C2(CN3CCCC3)CCNCC2)nc1	-3.03	8.11	-4.02	3.83	2.32	-2.86	11.6	-11.7	10.1	9.76	-0.82
Cc1n[nH]c(C2CN(C(=O)Cn3ccccc3=O)CCO2)n1 (stereo unspecified)	-8.02	1.27	4.25	2.29	-1.13	2.37	6.35	1.57	0	2.53	-9.48
O=C(NCCNc1ncccn1)C1CC(=O)N(CC(F)(F)F)C1 (stereo unspecified)	-0.757	16.2	-5.02	-3.51	-7.26	-4.81	5.59	16.5	9.36	13.6	-6.16
Cc1nn(C)c(Cl)c1CNCc1cccnc1N1CCN(C)CC1	-3.92	13.2	2.58	7	2.24	-5.92	17.4	4.03	3.19	18.2	-6.12
Cn1nc(CNC(=O)c2nc3ccccc3s2)c2c1CCOC2	-1.59	0	8.14	0.56	5.03	-0.645	4.18	24.8	1.06	6.41	-5.4
CC(NC(=O)CCc1cccs1)c1nnc2n1CCC2 (stereo unspecified)	-4.31	2.7	-7.36	7.21	1.95	-0.554	7.18	-0.332	5.94	18.3	1.69
CC(Cn1cccn1)NC(=O)NCc1ccc(S(N)(=O)=O)cc1 (stereo unspecified)	-1.8	15.6	6.57	-7.88	-1.27	-1.05	13.7	6	9.52	23.5	-18.9
Cc1cc(C)n(CC2CN(CC(=O)Nc3nncs3)CCO2)n1 (stereo unspecified)	-3.97	15.6	1.37	0.371	-6.37	3.2	-4.05	26.9	6.8	12.2	-2.27
CCC(CC)C(CNC(=O)Nc1cc(C)nn1C)N1CCOCC1 (stereo unspecified)	-4.23	17.7	3.07	-7.11	9.54	-5.32	9.75	4.35	8.37	11.4	-9.76
CN(C)C(=O)C1CN(Cc2ccccc2)CCN(S(C)(=O)=O)C1 (stereo unspecified)	-5.51	17.6	8.68	7.06	4.35	-3.02	3.12	11.2	2.15	9.09	-19.2
Cc1ccc(C(=O)NC2CCN(C(=O)Nc3ccccn3)CC2)o1	-3.11	10.4	-3.63	-17.5	-7.15	-2.32	6.71	9.29	2.86	14.1	-18.9
CC(C)Cc1noc(CN2CCOCC2)n1	-1.04	7.89	-1.16	2.11	2.07	1.15	15.7	-19.8	5.39	12.2	-7.16
CCc1ccc(C(=O)N2CCCC(c3noc(CC)n3)C2)o1 (stereo unspecified)	-0.983	2.6	7.44	4.61	3.04	0.21	4.12	3.88	0.952	7.06	-10.5
CSCc1nc(C(C)(C)NC(=O)OC(C)(C)C)no1	-2.5	2.67	-2.2	1.89	7.3	-2.08	9.07	-12.6	-0.546	1.24	107
